TDP1 inh: blocks human tyrosyl-DNA phosphodiesterase 1; recombinant TDP1, AlphaScreen DNA substrate cleavage; AID 485290; 350,000 compounds, 0.28% hits; Q9NUW8; Potency, µM (doses to about 130 µM), for inactives: top-dose activity change, negative = inhibition, hits mostly inhibitors; further: nearly all actives have a fitted effect of over 40% in size
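Recombinant human Tdp1 (E. coli-expressed, 1 nM final) preincubated with compounds 15 min at room temperature, then 5'-biotin/3'-phosphotyrosine-FITC DNA substrate (15 nM final) added for 5 min. AlphaScreen beads (10 ug/ml final) added 10 min; cleavage lowers signal.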
TDP1 cell noCPT: qHTS for Inhibitors of human tyrosyl-DNA phosphodiesterase 1 (TDP1): qHTS in cells in absence of CPT; DT40 Tdp1-/- hTDP1 cells, no CPT, ATP luminescence, 48 h; Potency, µM (titrated, usually from 46.2 µM), for the others: at the highest dose activity change, negative = growth inhibition, usual class: inhibitors; 420,000 compounds, 15% hits; AID 686978, 2013; further: nearly all actives have a fitted effect of over 55% in size
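Luminescent ATP content (CellTiter-Glo) served as the growth readout. Knockout chicken DT40 cells expressing human TDP1 were exposed to compounds without camptothecin for a minimum 48 hr at 37 °C.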
VP16 counter: Gal4-VP16 reporter inhibition counter-screen; AID 2546; Drosophila S2 Gal4-VP16 UAS-luciferase, luminescence, 20 h; Potency, µM (titrated, usually from 53.6 µM), without a hit: at the top dose activity, negative = inhibition, usual class: inhibitors; 310,000 compounds, 3.5% hits;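 further: Gal4-VP16 expression switched on by copper sulfate through the metallothionein promoter; nearly all actives have a fitted effect of over 50% in size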
TDP1 cell CPT: growth inhibition of DT40 Tdp1-/-;hTDP1 cells with camptothecin (screen for TDP1 inhibitors); chicken DT40 Tdp1-/-;hTDP1 cells + 20 nM CPT, ATP luminescence, 48 h; Potency, µM (doses to about 46.2 µM), inactives show top-dose activity change, negative = growth inhibition, hits mostly inhibitors; 420,000 compounds, 12% hits; AID 686979; further: nearly all actives have a fitted effect of over 55% in size
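Chicken DT40 Tdp1-/- cells stably complemented with human TDP1 were seeded at 400 cells/well in medium containing 20 nM camptothecin, exposed to pin-transferred compounds, and grown at 37 °C for at least 48 hr. Viability was read as ATP luminescence.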
RORgamma inh: ROR gamma (mouse) transcription inhibition; Potency, µM (doses to about 53.6 µM), inactives show at the highest dose activity change, negative = inhibition, actives largely listed as inhibitors; AID 2551; 310,000 compounds, 5.4% hits; Drosophila S2 Gal4-RORgamma UAS-luciferase reporter, 20 h; further: nearly all actives have a fitted effect of over 60% in size
Target sequence (P51450 whole entry, looked up, the tested form may be a part): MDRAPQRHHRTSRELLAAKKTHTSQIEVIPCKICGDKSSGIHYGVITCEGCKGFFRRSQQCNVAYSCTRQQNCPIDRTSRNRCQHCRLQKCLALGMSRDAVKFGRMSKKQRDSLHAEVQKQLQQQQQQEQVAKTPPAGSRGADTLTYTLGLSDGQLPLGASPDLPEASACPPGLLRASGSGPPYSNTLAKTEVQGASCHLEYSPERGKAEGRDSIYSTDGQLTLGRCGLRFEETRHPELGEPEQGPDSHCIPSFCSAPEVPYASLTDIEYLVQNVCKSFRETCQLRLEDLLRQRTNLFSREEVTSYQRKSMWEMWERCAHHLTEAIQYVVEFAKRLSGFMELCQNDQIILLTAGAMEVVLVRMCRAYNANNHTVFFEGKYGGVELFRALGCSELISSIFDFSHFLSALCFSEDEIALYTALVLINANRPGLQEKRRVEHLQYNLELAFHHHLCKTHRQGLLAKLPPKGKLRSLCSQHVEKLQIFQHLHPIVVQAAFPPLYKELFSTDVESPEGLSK
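Compounds are pin-transferred onto Drosophila Schneider cells expressing a copper-inducible Gal4–ROR gamma transactivation domain fusion. After 1 hr, copper sulfate is added to 700 uM final; luciferase is read 20 hr later.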
Numbers without * were called inactive; ? = inconclusive; . = not tested or not shown; [ ] = dose if it differs, or a comment. This is a sample that favours compounds with a hit; in the whole collection about 19% have one here. The call rests on the fitted dose curve; in most records, active means well fitted curve in the direction sought with a large enough effect; inconclusive means small, poorly fitted or top-dose-only effect, or another doubt; inactive means no such curve, though single readings can be large; an effect the other way counts as inactive or inconclusive. On the % scale 0 is the no-effect control and ±100 the full control effect; potency means the concentration at half of the fitted maximal effect.

SMILES	TDP1 inh	TDP1 cell noCPT	VP16 counter	TDP1 cell CPT	RORgamma inh
CC(C)N(CC(O)COc1ccc(CC(N)=O)cc1)CC(O)COc1ccc(CC(N)=O)cc1 (configuration not stated)	.	?	4%	-3%	-6%
O=C(N[C@@H](Cc1ccccc1)C(=O)NCCc1c[nH]c2ccccc12)c1ccco1	10%	?	5%	?	-4%
C=CCOc1c2ccc(C(=O)NCc3ccccc3OC)cc2nn1C	1%	-11%	?	1%	-1%
CCNC(=O)C1(C)CCN(Cc2ccc(C(F)(F)F)cc2)C1 (configuration not stated)	.	-16%	.	?	.
Cc1c(NC(=S)N/N=C/C=C/c2ccc([N+](=O)[O-])cc2)c(=O)n(-c2ccccc2)n1C	3%	?	11µM*	-15%	3.2µM*
COc1cc2[nH]c(=S)nc(NCc3ccccc3)c2cc1OC	.	-20%	?	-23%	7.1µM*
C[C@H]1CC[C@]2(O[C@H](CCO)C[C@@H](O)[C@@H]2O)O1	4%	-33%	4%	-9%	0%
COC(=O)Cc1cc(=O)n2[nH]c(C)c(-c3ccccc3)c2n1	11%	-6%	4µM*	3%	3.5µM*
S=c1[nH]nc(-c2ccccn2)n1/N=C/c1cccc2ccccc12	11%	0%	?	-1%	2.2µM*
COC(=O)C1(C)CCCC2(C)c3cc(OC)ccc3C(=O)C(Br)C12 (configuration not stated)	.	6.5µM*	.	12µM*	.
O=C(c1cc(COc2ccc(F)cc2Cl)on1)N1CCSCC1	0%	-10%	12%	-20%	8%
CC1CCN(CCCNC(=O)CCc2nnc3n(CCc4ccccc4)c(=O)c4ccccc4n23)CC1	1%	16µM*	-12%	?	23%
CN1CCN(C(=O)c2ccc(S(=O)(=O)N(C)c3ccccc3)cc2)CC1	.	0%	.	-15%	.
O=C(Oc1ccc(N(Cc2cccs2)C2=NS(=O)(=O)c3ccccc32)cc1)c1ccccc1Cl	4%	5.8µM*	2%	6.5µM*	6%
N#CCN1C(=S)N=C(Nc2cccc(Cl)c2)C12CCCCC2	-1%	-28%	?	-12%	2.8µM*
CCOC(=O)c1cc(C)sc1NC(=O)CSc1nnnn1C	3%	-5%	-20%	-3%	-13%
Cc1ccc2oc(C(=O)Nc3cccc(-c4nc5ccccc5s4)c3)c(C)c2c1	3%	?	.	?	.
O=C1C2CCCN2C(c2ccccc2)N1c1nccs1 (configuration not stated)	2%	3%	-15%	6%	5.6µM*
COc1ccc(NC(C)=O)cc1NC(=O)C1CCCN1C(=O)c1cccs1 (configuration not stated)	1%	1%	.	-20%	.
Cc1ccccc1N=Nc1c(O)n(C)c2ccccc12	2%	23µM*	.	?	.
Clc1cccc(N2CCN(c3ncnc4c3nc3n4CCCC3)CC2)c1	1%	21µM*	.	16µM*	.
COc1cc(NC(=O)CSc2nnc3c(C)cc4cc(C)cc(C)c4n23)c(C(=O)O)cc1OC	6%	-13%	-6%	10%	2%
Cc1ccc(N(C(=O)c2snc(C(N)=O)c2N)C(C(=O)NCC2CCCO2)c2ccc(C)o2)c(C)c1 (configuration not stated)	.	16µM*	-7%	18µM*	32%
COc1cccc(N=Cc2c[nH][nH]c2=O)c1	1%	-30%	-6%	?	-11%
O=[N+]([O-])c1ccc(Cl)cc1N1CCCC1	3%	1%	5%	-2%	31%
SMILES	TDP1 inh	TDP1 cell noCPT	VP16 counter	TDP1 cell CPT	RORgamma inh
O=C1c2ccccc2C(=O)N1CCCCc1cn(C[C@H]2CC[C@H](Cn3cc(CCCCN4C(=O)c5ccccc5C4=O)nn3)O2)nn1	0%[56.1 µM]	21µM*	.	?	.
CCc1ccc(NC(=O)N(Cc2c[nH]c3ccccc23)C2CCCCC2)cc1	2%	6.5µM*	.	7.3µM*	.
CCOC(=O)c1c(C)[nH]c(C)c1S(=O)(=O)N1CCCC(C(=O)N2CCN(c3cccc(C)c3C)CC2)C1 (configuration not stated)	8%	?	.	15µM*	.
Cc1nc2c(ccc3nc(NC(=O)Cc4ccccc4)sc32)s1	1%	?	?	?	?
Cc1cc(C(F)(F)F)cc(NNC(=O)NC(=O)c2c(F)cccc2Cl)n1	9%	-14%	-1%	2%	27%
CC(=O)O[C@]1(C(C)=O)CC[C@H]2[C@@H]3C=C(Cl)C4=CC(=O)[C@@H]5C[C@@H]5[C@]4(C)[C@H]3CC[C@@]21C	1%	21µM*	-2%	?	?
Cc1cc(C)cc(N(CC(=O)NC2CCCCC2)C(=O)c2csnn2)c1	.	0%	-1%	14%	7%
O=C(NCc1ccccc1Cl)C1CCN(S(=O)(=O)c2ccc(-n3cnnn3)cc2)CC1	10%	-11%	20%	0%	-14%
COc1cc2sc3ccc(-c4ccc(N(C)C)nc4)cc3c(=O)c2cc1OC	.	5.8µM*	.	5.8µM*	.
CCN(CC)C(=O)C1CCCN(c2ncnc3onc(C)c23)C1 (configuration not stated)	-3%	?	.	?	.
COc1cc(OC)c(NC(C)C(=O)NCc2ccccc2)cc1Cl (configuration not stated)	6%	9%	-7%	11%	?
CCc1cc2c(N=Nc3c(O)[nH]c4ccccc34)ncnc2s1	0%	21µM*	-8%	18µM*	-5%[10 µM]
CN(C)c1ccc(/C=C2\SC(=O)N(CC(O)Cn3c4ccccc4c4ccccc43)C2=O)cc1 (configuration not stated)	5%	?	-2%	?	17%
CC(=O)C1=C(O)CC(C)(C)CC1=NCc1nc2ccccc2[nH]1	-14%	16µM*	1%	?	-4%
O=C(Nc1cccc(C(F)(F)F)c1)C1CCN(c2nnc(-n3cccc3)s2)CC1	3%	21µM*	.	?	.
Cc1nc(SC(C)C(=O)NCC2CCCO2)c2cc(-c3ccccc3)sc2n1 (configuration not stated)	0%	15µM*	.	15µM*	.
O=C(Nc1cccc(S(=O)(=O)Nc2ccccc2F)c1)c1ccc2ccccc2n1	5%	23µM*	-10%	?	25%
CCOC(=O)C1(Cc2ccccc2)CCN(CC2CC=CCC2)CC1 (configuration not stated)	6%	?	-12%	-14%	-1%
CCc1ccc(NC(=S)Nc2cccc3cnccc23)cc1	0%	15µM*	?	?	11µM*
Cn1cc(C(=O)N/N=C/c2cccs2)c2ccccc21	3%	8.2µM*	?	6%	10µM*
CCN1CCN(C(=O)/C=C/c2ccc([N+](=O)[O-])cc2)CC1	-2%	-22%	29%	-17%	13%
CC(=O)Nc1ccccc1-c1nc2ccccc2n(C(C)C(=O)Nc2ccccc2C(F)(F)F)c1=O (configuration not stated)	3%	?	.	-28%	.

Compound activity from PubChem BioAssay.
